From PubChem BioAssay (NCATS)
Inconclusive results are not listed. A call without a number means that no potency is given here. The source made the active and inactive calls. The call rests on the fitted dose curve; in most records, active means well fitted cell-killing curve with a large enough effect; inconclusive means small, poorly fitted or top-dose-only effect, or effect the other way; inactive means flat fitted curve, though single readings scatter. Where a SMILES comes first, the peptide text is derived from it. [ ]: non-standard residue; d: D form. ξ: configuration not given here. ξPhe(βξ-Me) = CC(c1ccccc1)C(N)C(=O)O; ξLac(3-iPr) = CC(C)CC(O)C(=O)O; NMeV = CN[CH](C(=O)O)C(C)C; GABA = NCCCC(=O)O; βAla = NCCC(=O)O

System: Hek293T
Assay: Primary qHTS to identify gynecologic anti-cancer compounds using libraries of approved drugs and bioactive compounds (AID 1345084); further: nearly all actives have a fitted effect of over 55% in size
Conditions: Gynecologic cancer cell panel viability, ATPlite luminescence, 48 h, control line for the selectivity index; series mostly up to 57.5 µM
Outline: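 Cells, 1,000 per well, were allowed to settle for 16 h at 37 C before compound addition. Five concentrations were tested for 48 h, and viability was read by ATPlite luminescence after 15 min at room temperature.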

Structure (SMILES) | Potency | activity change, negative = cytotoxicity
CC(=O)OC/C=C(\C)C(CC1C(C)=C(OC(C)=O)C(=O)C2C(C)(C)C(O)CCC12C)OC(C)=O (stereo not given) | inactive | –
CC1NC(=O)CCCNC(=O)C(Cc2c[nH]c3ccccc23)NC(=O)C(C)NC(=O)C(C(C)C)NC(=O)C(C(C)c2ccccc2)NC(=O)C(C(C)C)NC1=O (stereo not drawn) (cyclo([GABA]AV[ξPhe(βξ-Me)]VAW); configuration not given here) | inactive | –
C/C=C(\C)C(=O)O[C@@H]1CC2[C@@H](CC=C3C[C@@H](O[C@H]4C[C@H](OC)[C@H](O[C@H]5C[C@H](OC)[C@H](O[C@@H]6O[C@H](C)[C@@H](O[C@H]7C[C@H](OC)[C@H](O[C@@H]8O[C@H](CO)[C@@H](O)[C@H](O)[C@H]8O)[C@@H](C)O7)[C@H](OC)[C@H]6O)[C@@H](C)O5)[C@@H](C)O4)CC[C@@]32C)[C@@]2(O)CC[C@H](C(C)=O)[C@@]12C (stereo not given in full) | – | -2.04% [at 6.55 µM] (inactive)
OC[C@H]1O[C@@H](O[C@H]2[C@H](OCc3ccccc3)O[C@H](CO[C@@H]3OC[C@@H](O)[C@H](O)[C@H]3O)[C@@H](O)[C@@H]2O)[C@H](O)[C@@H](O)[C@@H]1O | inactive | –
CC1(C)C[C@H](O)C[C@@]2(C)OC(=O)C=C12 | inactive | –
C=C(C(=O)O)C1CC2=C(C)CCCC2(C)C[C@@H]1O (stereo not given in full) | inactive | –
CC[C@@](C)(Nc1ccnc(-c2c[nH]c3ncccc23)n1)C(=O)NCC(F)(F)F | inactive | –
COc1ccc(-c2c(-c3cc(C(=O)O)ccn3)ncn2C)cc1 | inactive | –
Cc1nc(C)c(-c2ccc(C3CCC(CC(=O)O)CC3)cc2)nc1C(N)=O (stereo not given) | inactive | –
CC(C)CC1OC(=O)C2CCCN2C(=O)CCNC(=O)C(Cc2ccccc2)NC(=O)C(C(C)C)N(C)C(=O)C(C(C)C)N(C)C1=O (stereo not given) (cyclo([ξLac(3-iPr)][NMeV][NMeV]F[βAla]P); configuration not given here) | inactive | –
C=C1C(O)C[C@@H]2C(C(=O)O)=CO[C@@H](O[C@@H]3O[C@H](CO)[C@@H](O)[C@H](O)[C@H]3OC(=O)c3ccc(O)cc3)[C@H]12 (stereo not given in full) | inactive | –
CC(O)CCC1C(CO[C@@H]2O[C@H](CO)[C@@H](O)[C@H](O)[C@H]2O)CC(O)CC1(C)C (stereo not given in full) | inactive | –
CC1=C2C(O)C(=O)OC(c3ccoc3)C2(C)CCC1O (stereo not given) | inactive | –
O=C(Nc1ccccc1-c1cn2c(CN3CCNCC3)csc2n1)c1ccc2ccccc2n1 | inactive | –
COC(=O)CC(C)(O)CC(=O)OCc1ccc(O[C@@H]2O[C@H](CO)[C@@H](O)[C@H](O)[C@H]2O)cc1 (stereo not given in full) | inactive | –
